# About 79,000 compounds went through this panel and 15% of them were active in at least one assay; those are over-represented in the sample as a whole. Values without a mark were called inactive. The source made the active and inactive calls. Cut-off read from the data, not from the text of the source: active = growth inhibition above about 70%; inactive = the rest.
# Tests used:
# [1] = NCI Yeast Anticancer Drug Screen. Data for the rad52 strain (AID 147);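 note: 0% = growth of vehicle-treated control cultures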; conditions: S. cerevisiae rad52 mutant growth inhibition, active compounds read high
# Outline: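 Compounds are applied to a genetically defined yeast strain lacking normal DNA damage repair, and inhibition of growth is expressed relative to cultures given vehicle only.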
# [2] = NCI Yeast Anticancer Drug Screen. Data for the wt1 strain (AID 149);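 note: 0% = growth of vehicle-treated wt1 cultures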; conditions: S. cerevisiae wt1 strain (SPY 50644) growth inhibition, active compounds read high
# Outline: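 The wt1 strain was treated with compounds, and growth was compared with vehicle-treated cultures to give inhibition.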
# [3] = NCI Yeast Anticancer Drug Screen. Data for the rad50EPP+ strain (AID 151);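 note: 0% = growth of vehicle-treated control cultures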; conditions: S. cerevisiae rad50 mutant strain, active compounds read high
# Outline: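 Compounds were applied to the rad50EPP+ yeast strain, which bears a defined DNA repair alteration, and growth inhibition was determined relative to vehicle-treated cultures.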
# [4] = NCI Yeast Anticancer Drug Screen. Data for the mgt1 strain (AID 153); conditions: S. cerevisiae mgt1 mutant growth inhibition, active compounds read high
# Outline: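 Strain: mgt1 yeast, one of a set carrying defined DNA damage repair or cell cycle control alterations. Compound-treated growth compared with vehicle.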
# [5] = NCI Yeast Anticancer Drug Screen. Data for the rad50 strain (AID 155);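 note: 0% = growth of vehicle-only cultures of the same strain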; conditions: S. cerevisiae rad50 strain growth inhibition, active compounds read high
# Outline: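 Cells are treated with compound, grown, and their growth is then scored against vehicle-only cultures of the same repair-deficient yeast strain.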
# [6] = NCI Yeast Anticancer Drug Screen. Data for the mec2-1 strain (AID 157); conditions: S. cerevisiae mec2-1 strain, active compounds read high
# Outline: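 Strain: mec2-1 (DNA repair/cell cycle alteration). Compound exposure, then growth measured; inhibition expressed relative to vehicle.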
# [7] = NCI Yeast Anticancer Drug Screen. Data for the sgs1 mgt1 strain (AID 161);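 note: 0% = growth of cultures given vehicle only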; conditions: S. cerevisiae sgs1 mgt1 strain, active compounds read high
# Outline: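 Mutant yeast exposed to compound; growth scored against vehicle-only wells.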
# [8] = NCI Yeast Anticancer Drug Screen. Data for the CLN2oe strain (AID 163);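 note: 0% = growth of vehicle-only control cultures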; conditions: S. cerevisiae CLN2oe strain, active compounds read high
# Outline: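 Growth of a genetically modified yeast strain is measured after compound exposure and compared with cultures given vehicle alone.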
# [9] = NCI Yeast Anticancer Drug Screen. Data for the cln2 rad14 strain (AID 165);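 note: 0% = growth equal to vehicle treated cultures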; conditions: S. cerevisiae cln2 rad14 strain, active compounds read high
# Outline: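 Compounds are applied to the cln2 rad14 yeast strain, and growth is then compared with that of vehicle-treated cultures to give inhibition.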
# [10] = NCI Yeast Anticancer Drug Screen. Data for the bub3 strain (AID 167); conditions: S. cerevisiae bub3 mutant strain, active compounds read high
# Outline: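 Part of a panel of yeast mutants defective in DNA damage repair or cell cycle regulation. Each strain is grown with compound, and inhibition is calculated relative to solvent-treated cultures.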
# [11] = NCI Yeast Anticancer Drug Screen. Data for the wt2 strain (AID 169);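 note: 0% = growth of vehicle-treated yeast cultures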; conditions: S. cerevisiae wt2 strain growth inhibition, active compounds read high
# Outline: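 This strain belongs to a panel of yeast strains with defined genetic alterations in DNA damage repair or cell cycle control. Compounds are applied, and growth inhibition is measured against vehicle-treated cultures.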
# [12] = NCI Yeast Anticancer Drug Screen. Data for the mlh1 strain (AID 171);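 note: 0% = growth of vehicle-treated control cultures of the same strain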; conditions: S. cerevisiae mlh1 strain growth inhibition, active compounds read high
# Outline: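 Growth of the mutant yeast strain after compound exposure, expressed as inhibition relative to vehicle-only controls.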
# [13] = NCI Yeast Anticancer Drug Screen. Data for the sgs1 strain (AID 173);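 note: 0% = growth of vehicle-only control cultures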; conditions: S. cerevisiae sgs1 mutant, active compounds read high
# Outline: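 Growth of a yeast strain bearing a defined genetic alteration is measured after compound treatment. Inhibition is expressed relative to vehicle-only controls.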
# [14] = NCI Yeast Anticancer Drug Screen. Data for the mlh1 rad18 strain (AID 175); conditions: S. cerevisiae mlh1 rad18 strain growth inhibition, active compounds read high
# Outline: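 Read-out is yeast growth inhibition, calculated against vehicle-only controls. The compound was applied to a strain engineered with DNA damage repair alterations.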
# [15] = NCI Yeast Anticancer Drug Screen. Data for the rad18 strain (AID 177); conditions: S. cerevisiae rad18 mutant growth inhibition, active compounds read high
# Outline: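 Growth of the mutant yeast strain after compound exposure, normalised to vehicle-only cultures.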
# [16] = at 5.0 µM (retest, dose inferred, filed as 0.5)
# [17] = at 50.0 µM (retest, dose inferred, filed as 5.0)
smiles,measurement,setting,value
Cc1ccc(S(=O)(=O)Nc2cccc3cccnc23)cc1,growth inhibition,[1]; at 1.2 µM,10%
same,growth inhibition,[1]; at 3.7 µM,14%
same,growth inhibition,[1]; at 11.0 µM,25%
same,growth inhibition,[1]; at 33.0 µM,75% (active)
same,growth inhibition,[1]; at 100.0 µM,52%
same,growth inhibition,[2]; at 1.2 µM,15%
same,growth inhibition,[2]; at 3.7 µM,14%
same,growth inhibition,[2]; at 11.0 µM,18%
same,growth inhibition,[2]; at 33.0 µM,71% (active)
same,growth inhibition,[2]; at 100.0 µM,39%
same,growth inhibition,[3]; at 1.2 µM,16%
same,growth inhibition,[3]; at 3.7 µM,17%
same,growth inhibition,[3]; at 11.0 µM,16%
same,growth inhibition,[3]; at 33.0 µM,62%
same,growth inhibition,[3]; at 100.0 µM,66%
same,growth inhibition,[4]; at 1.2 µM,14%
same,growth inhibition,[4]; at 3.7 µM,-5%
same,growth inhibition,[4]; at 11.0 µM,25%
same,growth inhibition,[4]; at 33.0 µM,77% (active)
same,growth inhibition,[4]; at 100.0 µM,79% (active)
same,growth inhibition,[5]; at 1.2 µM,15%
same,growth inhibition,[5]; at 3.7 µM,25%
same,growth inhibition,[5]; [16],46%
same,growth inhibition,[5]; at 11.0 µM,22%
same,growth inhibition,[5]; at 33.0 µM,79% (active)
same,growth inhibition,[5]; [17],97% (active)
same,growth inhibition,[5]; at 50.0 µM,46%
same,growth inhibition,[5]; at 100.0 µM,84% (active)
same,growth inhibition,[6]; at 1.2 µM,7%
same,growth inhibition,[6]; at 3.7 µM,18%
same,growth inhibition,[6]; [16],49%
same,growth inhibition,[6]; at 11.0 µM,23%
same,growth inhibition,[6]; at 33.0 µM,79% (active)
same,growth inhibition,[6]; [17],98% (active)
same,growth inhibition,[6]; at 50.0 µM,20.2%
same,growth inhibition,[6]; at 100.0 µM,60%
same,growth inhibition,[7]; [16],-15%
same,growth inhibition,[7]; [17],41%
same,growth inhibition,[7]; at 50.0 µM,59%
same,growth inhibition,[8]; at 1.2 µM,15%
same,growth inhibition,[8]; at 3.7 µM,12%
same,growth inhibition,[8]; at 11.0 µM,41%
same,growth inhibition,[8]; at 33.0 µM,69%
same,growth inhibition,[8]; at 100.0 µM,46%
same,growth inhibition,[9]; [16],25%
same,growth inhibition,[9]; [17],54%
same,growth inhibition,[9]; at 50.0 µM,48%
same,growth inhibition,[10]; at 1.2 µM,-11%
same,growth inhibition,[10]; at 3.7 µM,-14%
same,growth inhibition,[10]; [16],29%
same,growth inhibition,[10]; at 11.0 µM,-3%
same,growth inhibition,[10]; at 33.0 µM,50%
same,growth inhibition,[10]; [17],23%
same,growth inhibition,[10]; at 50.0 µM,27.7%
same,growth inhibition,[10]; at 100.0 µM,15%
same,growth inhibition,[11]; at 1.2 µM,-13%
same,growth inhibition,[11]; at 3.7 µM,-5%
same,growth inhibition,[11]; at 11.0 µM,8%
same,growth inhibition,[11]; at 33.0 µM,53%
same,growth inhibition,[11]; at 100.0 µM,59%
same,growth inhibition,[12]; at 1.2 µM,14%
same,growth inhibition,[12]; at 3.7 µM,3%
same,growth inhibition,[12]; at 11.0 µM,9%
same,growth inhibition,[12]; at 33.0 µM,78% (active)
same,growth inhibition,[12]; at 100.0 µM,62%
same,growth inhibition,[13]; at 1.2 µM,1%
same,growth inhibition,[13]; at 3.7 µM,4%
same,growth inhibition,[13]; at 11.0 µM,44%
same,growth inhibition,[13]; at 33.0 µM,82% (active)
same,growth inhibition,[13]; at 100.0 µM,63%
same,growth inhibition,[14]; [16],44%
same,growth inhibition,[14]; [17],100% (active)
same,growth inhibition,[14]; at 50.0 µM,71% (active)
same,growth inhibition,[15]; at 1.2 µM,9%
same,growth inhibition,[15]; at 3.7 µM,4%
same,growth inhibition,[15]; at 11.0 µM,25%
same,growth inhibition,[15]; at 33.0 µM,74% (active)
same,growth inhibition,[15]; at 100.0 µM,71% (active)

# From PubChem BioAssay (NCI)
